Test: G2/M cell cycle arrest in HeLa, late-stage follow-up, mechanism study for Wee1 degradation inhibitor project, FACS (AID 2088)
Conditions: HeLa Wee1-luciferase degradation, luminescence, G2/M arrest assay, compound-treated cells, stronger effect = higher value, concentration not given here

Compound: Cc1ccnc(NC(=O)CCCOc2cc(=O)n(C)c3ccccc23)c1
- G2/M cells: 30.5%
